HT1080NT lethal = kills 2HG-producing HT-1080-NT fibrosarcoma cells. actives 1.6% (n = 360,000). HT-1080-NT fibrosarcoma viability, CellTiter-Glo ATP luminescence, 48 h. AID 686970. Potency, µM (doses to about 46.1 µM), inactives show at the top dose activity, negative = less viability, usual class: cytotoxic;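 also: NT is the 2HG producing partner of a matched IDH1 knockdown line; potency is read from the fitted curve at half-maximal effect; 0% = DMSO-treated cells and -100% = media-only wells without cells; nearly all actives have a fitted effect of over 55% in size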
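Viability by CellTiter-Glo luminescence after 48 h compound exposure at 37C of HT-1080-NT cells (750/well, RPMI, 5% FBS). % activity scaled between DMSO wells and medium-only wells, then curve-fitted and categorized by curve class.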
uPA surface inh = cell surface uPA generation inhibition; cell surface uPA generation assay, qHTS; Potency, µM (titrated, usually from 38.3 µM), without a hit: top-dose activity change, negative = inhibition, usual class: inhibitors; actives 0.31% (n = 330,000); AID 540303; active = well fitted inhibition curve with a large enough effect; inconclusive = small, poorly fitted or top-dose-only effect; inactive = no such curve, though single readings can be large or run the other way; tested in mouse RAW 264.7 cells; also: potency is read from the fitted curve at half-maximal effect; nearly all actives have a fitted effect of over 55% in size
IL-1B inflam inh = inhibitors of inflammasome signaling (IL-1 beta secretion); THP-1 LPS/ATP IL-1B secretion, AlphaLISA, 16 h; hits give low values; AID 743279; activity change, % at 57.5 µM; actives 4.7% (n = 360,000); in the data active = activity change below about -50%; inconclusive = mostly about -30% to -49%
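Secreted IL-1B measured by AlphaLISA bead assay after 16 h compound exposure of THP-1 cells; compounds (final up to 57.5 uM) added 1 h before LPS (250 ng/mL) and ATP (1.25 mM) stimulation; lower signal means less secretion.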
HT1080 IDH1KD tx = HT-1080 IDH1 knockdown cell toxicity (counter line); HT-1080 IDH1 knockdown viability, ATP luminescence, 48 h; Potency, µM (doses to about 46.1 µM), inactives show at the highest dose activity, negative = toxicity, hits mostly cytotoxic; actives 2% (n = 360,000); AID 686971;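 also: potency is read from the fitted curve at half-maximal effect; 0% = DMSO wells and -100% = cell-free medium wells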
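% activity derives from luminescence (CellTiter-Glo), normalised to DMSO and no-cell wells. HT-1080-IDH1KD cells, 750/well, had 48 h compound exposure at 37 °C.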
DT40 TDP1 no CPT = qHTS for Inhibitors of human tyrosyl-DNA phosphodiesterase 1 (TDP1): qHTS in cells in absence of CPT; DT40 Tdp1-/- hTDP1 cells, no CPT, ATP luminescence, 48 h; Potency, µM (titrated, usually from 46.2 µM), for the others: top-dose activity change, negative = growth inhibition, usual class: inhibitors; actives 15% (n = 420,000); AID 686978, 2013; also: potency is read from the fitted curve at half-maximal effect; nearly all actives have a fitted effect of over 55% in size
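Chicken DT40 Tdp1-/- cells stably complemented with human TDP1 were seeded at 400 cells/well with DMSO in place of 20 nM camptothecin. After compound pinning, cells grew at least 48 hr at 37 °C; viability read by CellTiter-Glo luminescence.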
DT40 TDP1 CPT = DT40-hTDP1 cell growth loss with CPT. chicken DT40 Tdp1-/-;hTDP1 cells + 20 nM CPT, ATP luminescence, 48 h. Potency, µM (titrated, usually from 46.2 µM), for the others: top-dose activity change, negative = growth inhibition, hits mostly inhibitors. actives 12% (n = 420,000); also: potency is read from the fitted curve at half-maximal effect; nearly all actives have a fitted effect of over 55% in size
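Chicken DT40 Tdp1-/- cells stably complemented with human TDP1 were seeded at 400 cells/well in medium containing 20 nM camptothecin, exposed to pin-transferred compounds, and grown at 37 °C for at least 48 hr. Viability was read as ATP luminescence.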
* = called active by the depositor; ? = inconclusive; / = no result shown; ! = not active in a repeat; [ ] = remark or other dose. Only some compounds are listed: those with a hit (about 19% of all), similar ones and a draw of the others. Unless noted, calls follow the shape of the dose curve; as a rule, active = well fitted curve in the direction sought with a large enough effect; inconclusive = small, poorly fitted or top-dose-only effect, or another doubt; inactive = no such curve, though single readings can be large; an effect the other way counts as inactive or inconclusive. Unless noted, % is scaled to controls: 0 for no effect and ±100 for the full control effect.

SMILES | HT1080NT lethal | uPA surface inh | IL-1B inflam inh | HT1080 IDH1KD tx | DT40 TDP1 no CPT | DT40 TDP1 CPT
CCCNC(=O)COCc1cc(-c2ccc(F)cc2)on1 | / | / | / | / | ? | -20%
CS(=O)(=O)Nc1ccc(C2=NN(C(=O)c3ccco3)C(c3ccccc3F)C2)cc1 (centres undefined) | -3% | 0% | -18 | -9% | 18µM* | ?
COc1ccc(Cl)cc1N(CC(=O)Nc1ccc2c(c1)OCO2)S(C)(=O)=O | -12% | -3% | -9 | -6% | -25% | -16%
CC(C)CCNC(=O)COc1ccc(C(=O)c2ccccc2)cc1 | ? | -1% | ? | -20% | ? | 18µM*
Cc1ccc(/C=C/C(=O)c2ccc(C)cc2)cc1 | 9% | / | ? | 7% | ? | -26%
CCOC(=O)c1c(NC(C)=O)c2c3c(sc2n1Cc1nc(-c2ccccc2C)oc1C)CCCC3 | / | / | / | / | -17% | 0%
COc1ccc(CN(C)C(=O)COC(=O)c2cc([N+](=O)[O-])ccc2N2CCCC2)c(OC)c1OC | -2% | -15% | -21 | -26% | 21µM* | ?
COc1ccc(CCN(C(=O)c2snc(C(N)=O)c2N)C(C(=O)NCC2CCCO2)c2ccc(F)cc2)cc1OC (centres undefined) | 15% | 11% | 2 | 7% | 29µM* | ?
Cc1ccc2nc(-c3ccco3)c(Nc3ccc4c(c3)OCCO4)n2c1 | / | / | / | / | ? | 16µM*
CCOC(=O)c1c(NC(=O)C2c3ccccc3Oc3ccccc32)sc(C(C)=O)c1C | -11% | -17% | ? | 4%[9.24 µM] | ? | ?
O=C(NC1(C(F)(F)F)C(=O)Nc2c1c(=O)[nH]c(=O)n2-c1ccc(Cl)cc1)c1ccccc1F (centres undefined) | / | / | / | / | -17% | -15%
COc1ccc(C(C#N)=Cc2ccc(N(C)CCC#N)cc2)cc1 | -21% | / | -5 | ? | 26µM* | 23µM*
O=C(NC1CCCC1)c1ccc2c(c1)N(Cc1ccccc1F)C(=O)c1ccccc1S2 | / | / | / | / | 15µM* | ?
Clc1ccccc1OCCn1ccnc1 | 2%[9.24 µM] | / | 0 | 18% | ? | -17%
Cc1ccc(Cl)cc1N1CCN(C(=O)c2cc(S(=O)(=O)N3CCCC3)cn2C)CC1 | / | / | / | / | 23µM* | 16µM*
O=C(CCn1c2c(c3ccccc31)CCCC2)NNC(=O)c1ccccc1C(=O)O | -20% | -21% | -23 | -27% | 1% | -3%
CCc1c(O)nc(SCC(=O)N2CCc3cc(OC)c(OC)cc3[C@@H]2C)[nH]c1=O | -2% | 7% | -2 | -1% | -4% | 6%
O=C(Nc1cc(F)ccc1F)C1CCN(C(=O)c2cnn(-c3ccccc3)c2-n2cccc2)CC1 | / | / | / | / | 26µM* | ?
O=C(Nc1ccc(C(=O)OCc2cc(=O)n3nc(C4CC4)sc3n2)cc1)c1cccc(F)c1 | / | / | / | / | ? | 0%
CCCCC[C@H](C)N1C[C@H](COCc2ccccc2)Oc2cc(N3CCC[C@H]3C(N)=O)ccc2S1(=O)=O | ? | / | -28 | ? | ? | ?
CCCN(CC(=O)Nc1ccccc1OC)C(=O)c1ccc(COc2ccccc2)o1 | 4% | -13% | 9 | 3% | ? | 16µM*
CCOc1ccc2c(c1)C(C)=CC(C)(C)N2 | 6% | 20% | -5 | -4% | ? | 13µM*!
CO[C@@H]1CN(C)C(=O)c2ccc(NC(=O)c3ccccc3F)cc2OC[C@@H](C)N(CC2CCOCC2)C[C@@H]1C | 13% | / | 0 | 22% | -7% | -6%
Cc1nc(N)nc(N)c1CCCc1ccc(Cl)c(Cl)c1 | 8.2µM* | -6% | -104* | 1.2µM* | 2.6µM* | 10µM*
CSc1ncccc1C(=O)Nc1ccccc1N1CCOCC1 | 6% | 2% | 26 | -5% | 9% | -2%
SMILES | HT1080NT lethal | uPA surface inh | IL-1B inflam inh | HT1080 IDH1KD tx | DT40 TDP1 no CPT | DT40 TDP1 CPT
C=Cc1ccc(Cn2c(C)c(C(=O)NCc3ccc4c(c3)OCCO4)sc2=O)cc1 | -8% | / | -5 | -14% | 10µM* | ?
COCCNc1nc(Nc2ccc(Cl)cc2F)c2sccc2n1 | -20% | / | -11 | -23% | 16µM* | 13µM*
O=C(NC1CCCC1)c1ccc2c(=O)n(Cc3ccccc3)c(SCc3ccc([N+](=O)[O-])cc3)nc2c1 | / | / | / | / | -15% | ?
Cc1cc(Br)ccc1NC(=O)c1sc2ncnc(N3CCN(c4ccccn4)CC3)c2c1C | 12% | 2% | -77* | 8% | 2.6µM* | 10µM*
CCC1CN(Cc2ccc(COC)o2)Cc2cc(OC)ccc2O1 (centres undefined) | / | / | / | / | -7% | 13%[9.04 µM]
Cc1cccc(OCCSc2nc3ccccc3n2CCC(=O)O)c1 | 0% | 25% | -2 | -6% | -11% | ?
O=C(NCc1ccco1)c1ccc(COc2ccccc2[N+](=O)[O-])o1 | -3% | -10% | 0 | 0% | -6% | -13%
COc1ccc(Cl)cc1N(C)C(=O)Cn1cnc2sc(C)c(S(=O)(=O)N3CCN(c4ncccn4)CC3)c2c1=O | / | / | / | / | ? | -25%
CCC(=O)Nc1nc(C)c(-c2csc(Nc3ccc(C(=O)O)cc3)n2)s1 | 3% | 2% | 0 | 9% | -26% | -1%
O=C(O)c1ccc(CN2C(=O)c3cccc4c([N+](=O)[O-])ccc(c34)C2=O)cc1 | ? | -3% | -99* | ? | 16µM* | 15µM*
CCOC(=O)c1c(C)sc2c1N(C(=O)CCl)c1cc(Cl)ccc1S2 | 23µM* | -18% | -101* | 18µM* | 4.1µM* | 4.1µM*
O=C(CCN1CCC2CCC(C2)C1)c1ccccc1 (centres undefined) | 7% | 0% | -4 | 6% | 2.6µM* | 2.6µM*
Cc1ccc([N+](=O)[O-])cc1S(=O)(=O)Nc1ccc(-c2ccc(N3CCCC3)nn2)cc1 | -9% | -4% | -1 | -26% | -28% | -29%
Cc1oc(=O)oc1CN1CCN(c2cc3c(cc2F)c(=O)c(C(=O)O)c2n3C(C)S2)CC1 (centres undefined) | / | / | / | / | -11% | -22%
CC(C)(C)C(=O)COC(=O)c1c2c(nc3ccccc13)CCC2 | -12% | 0% | 45 | -17% | -25% | -3%
CCCN(CCC)CCCNC(=O)c1cc2c(-c3ccc(Cl)cc3)nn(C)c2s1 | / | / | / | / | 8.2µM* | 13µM*
COc1ccc(/C=N/NC(=O)c2ccc(NC(=O)c3cccc([N+](=O)[O-])c3)cc2)c(OC)c1 | ? | -4% | 16 | -11% | ? | -26%
Cc1nn(-c2ccc(N3CCCC3)nn2)c(C)c1CCC(=O)NCc1ccc(F)cc1 | / | / | / | / | -30% | -26%
Cc1ccc(NC(=O)NC2CCCCC2)c(C)c1 | 10% | -3% | 0 | 11% | 1.2µM* | 1µM*
